The panel holds about 83,000 compounds, 20% with a hit somewhere; the sample as a whole holds those more often.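 A percent growth of 40 corresponds to 60% growth inhibition; 0 means no net growth; -100 means all cells died. Active threshold: below 10.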 Active and inactive are the calls of the source.

The test system of one assay is MALME-3M melanoma. Description: NCI-60 one-dose screen, 48 h (100 = growth as untreated, 0 = no growth, -100 = all killed). To be noted: 10 µM unless noted.
With `COc1cc(C(=O)/C=C/c2c(-c3ccc(F)cc3)nc3sccn23)cc(OC)c1OC`, the growth is 33.6% (inactive).

Regarding `Nc1nc(N)c2c(n1)NC(c1ccc(F)cc1)C1CCc3ccccc3C1=N2` (stereo not drawn), the growth was 17.2% (inactive).

With `COc1ccc(-c2cc(-c3ccc(Cl)cc3)nc(NCCCCNc3ccnc4cc(Cl)ccc34)n2)cc1`, the growth was -18% (active).

For `Cc1cc(C)nc(SCC(=O)Nc2cccc(N=Cc3ccccc3O)c2)n1`, the growth was 101% (inactive).

`O=C(Nc1ccc(Nc2ccncc2)cc1)c1ccc([N+](=O)[O-])cc1`: the growth is 59.1% (inactive).

Take `O=C1COCCN1c1ccc(NCc2cn(Cc3cccc4ccccc34)c3ccccc23)cc1`: the growth was 90.1% (inactive).

As to `O=C1/C(=C\c2cccn2Cc2ccccc2)c2ccccc2N1c1c(Cl)cccc1Cl`, the growth was 54% (inactive).

With `CCCCCN(CCCCC)CCCCCCCCN1CCCc2ccccc21`, the growth is 99.2% (inactive).

As to `CC(C)CSc1ncnc2nc[nH]c12`, the growth was 104% (inactive).

For the compound `CCN(CC)CCCC(C)Nc1ccnc2cc(Cl)c(SCc3ccccc3)cc12` (stereo not drawn), the growth is -77.3% (active).

Turning to `O=C(Nc1ccc(C(=O)/C=C/c2ccc(N3CCOCC3)cc2)cc1)Nc1ccc([N+](=O)[O-])cc1`, the growth is 108% (inactive).

In the case of `Cc1ccc(-c2cn(C/C=C3\C=CN(S(=O)(=O)c4ccccc4)CC3)nn2)cc1`, the growth was 104% (inactive).

For `CCOc1ccc2sc(NS(=O)(=O)c3ccc(N)cc3)nc2c1`, the growth is 118% (inactive).

With `O=C(NCCCNC(=O)OCc1ccc2c(Br)cc(Br)c(O)c2n1)OCc1ccc2c(Br)cc(Br)c(O)c2n1`, the growth is -87.8% (active).

With `C=CCc1nc2ccccc2s1`, the growth was 115% (inactive).

With `CCN(CC)CCCNCc1cc(-c2ccccc2)nc2ccccc12`, the growth was 50.7% (inactive).

With `C=C(C)[C@@H]1CC[C@]2(C(N)=O)CC[C@]3(C)[C@H](CC[C@@H]4[C@@]5(C)C/C(=C/c6cccnc6)C(=O)C(C)(C)[C@@H]5CC[C@]43C)[C@@H]12`, the growth was -19.7% [100 µM] (active).

Regarding `COC(=O)C(=Cc1ccccc1[N+](=O)[O-])C(=O)OC`, the growth was 25.2% (inactive).

As for `CCOC(CNC(=O)c1cccc([N+](=O)[O-])c1)OCC`, the growth was 96.8% (inactive).

As for `Cc1ccc(-c2cc(O)c(-c3ccc(C)cc3C)cc2O)c(C)c1`, the growth was 115% (inactive).

Consider `Fc1cc2[nH]ncc2c2c3c(c(-c4cn[nH]c4)nc12)CCCC3`, for which the growth is -14.8% (active).

Regarding `O=C(CCN1CCCCC1)c1ccc(Cl)cc1`, the growth was 105% (inactive).

As to `CCOC(=O)C1=C(C(=O)c2ccc(Br)cc2)C(c2ccc(Br)cc2)NC(=S)N1` (stereo not drawn), the growth was 107% (inactive).

`Cn1cc(-c2noc(-c3cn(C)c4ncc(F)cc34)n2)c2cc(Cl)ccc21`: the growth was 48.1% (inactive).

Turning to `O=[N+]([O-])c1cc([N+](=O)[O-])c(NN=C(c2ccc(O)cc2)c2ccc(O)cc2)cc1Cl`, the growth was -51.6% (active).

`NNC(=O)c1ccc(C(=O)NN)cc1`: the growth is 98% (inactive).

`CN(C)CCOc1ccc(/C(=C(/CCCl)c2ccccc2)c2ccccc2)cc1`: the growth is -57.8% (active).

For `CC(=O)Nc1ccc2nc3ccc(NC(C)=O)cc3[n+](-c3ccccc3)c2c1`, the growth is 115% (inactive).

Consider `COc1ccc(/C=C(/C(=O)c2ccc(Cl)cc2)C(=O)C(F)(F)F)cc1`, for which the growth was 107% (inactive).

As for `COc1cc2c(c(OC)c1)C1c3cc(OC)ccc3NC(=O)N1CC2` (stereo not drawn), the growth is 75.5% (inactive).

On to `COc1ccc(C=C2c3ccccc3-c3ccccc32)cc1`, for which the growth is 63.5% (inactive).

Take `O=S(=O)(c1ccc(N/N=C\c2ccccc2Cl)cc1)c1ccc(N/N=C/c2ccccc2Cl)cc1`: the growth is 94.6% (inactive).

Take `CSc1nc(N)c(N=Nc2ccc(S(=O)(=O)Nc3nnc(C)s3)cc2)c(=O)[nH]1`: the growth is 109% (inactive).

For the compound `C=C(C)[C@@H]1CC[C@]2(C)[C@H](CC=C3[C@@H]4[C@@H](C)[C@H](C)CC[C@]4(C(N)=O)CC[C@]32C)[C@@]1(C)CCC#N`, the growth is -65.5% [100 µM] (active).

Take `CCOC(=O)CC(c1ccccc1)C(C#N)c1ccccc1` (stereo not drawn): the growth is 90.9% (inactive).

`Clc1ccc(/C=N/Nc2nc3ccccc3s2)c(Cl)c1`: the growth is 79.6% (inactive).

Take `CC1(C)CC[C@]2(C(=O)O)CC[C@]3(C)[C@H](CC[C@@H]4[C@@]5(C)CCC(=O)C(C)(C)[C@@H]5CC[C@]43C)[C@H]2[C@H]1OC(=O)C(F)(F)F`: the growth is -65% [100 µM] (active).

A further assay concerns MDA-MB-231 breast. The assay is described as above. Particulars: 10 µM unless noted.
In the case of `COc1cc(C(=O)/C=C/c2c(-c3ccc(F)cc3)nc3sccn23)cc(OC)c1OC`, the growth is 51% (inactive).

For the compound `Nc1nc(N)c2c(n1)NC(c1ccc(F)cc1)C1CCc3ccccc3C1=N2` (stereo not drawn), the growth was 80.8% (inactive).

For the compound `COc1ccc(-c2cc(-c3ccc(Cl)cc3)nc(NCCCCNc3ccnc4cc(Cl)ccc34)n2)cc1`, the growth was 73.4% (inactive).

With `Cc1cc(C)nc(SCC(=O)Nc2cccc(N=Cc3ccccc3O)c2)n1`, the growth was 89.5% (inactive).

On to `O=C(Nc1ccc(Nc2ccncc2)cc1)c1ccc([N+](=O)[O-])cc1`, for which the growth is 93.5% (inactive).

Consider `O=C1COCCN1c1ccc(NCc2cn(Cc3cccc4ccccc34)c3ccccc23)cc1`, for which the growth was 101% (inactive).

As for `O=C1/C(=C\c2cccn2Cc2ccccc2)c2ccccc2N1c1c(Cl)cccc1Cl`, the growth is 28.9% (inactive).

On to `CCCCCN(CCCCC)CCCCCCCCN1CCCc2ccccc21`, for which the growth was 90.9% (inactive).

Take `CC(C)CSc1ncnc2nc[nH]c12`: the growth was 98.3% (inactive).

On to `CCN(CC)CCCC(C)Nc1ccnc2cc(Cl)c(SCc3ccccc3)cc12` (stereo not drawn), for which the growth is -78.5% (active).

For `O=C(Nc1ccc(C(=O)/C=C/c2ccc(N3CCOCC3)cc2)cc1)Nc1ccc([N+](=O)[O-])cc1`, the growth is 94.8% (inactive).

With `Cc1ccc(-c2cn(C/C=C3\C=CN(S(=O)(=O)c4ccccc4)CC3)nn2)cc1`, the growth is 97.5% (inactive).

For the compound `CCOc1ccc2sc(NS(=O)(=O)c3ccc(N)cc3)nc2c1`, the growth was 106% (inactive).

In the case of `O=C(NCCCNC(=O)OCc1ccc2c(Br)cc(Br)c(O)c2n1)OCc1ccc2c(Br)cc(Br)c(O)c2n1`, the growth was -68.5% (active).

`C=CCc1nc2ccccc2s1`: the growth is 103% (inactive).

In the case of `CCN(CC)CCCNCc1cc(-c2ccccc2)nc2ccccc12`, the growth was 31.3% (inactive).

For the compound `C=C(C)[C@@H]1CC[C@]2(C(N)=O)CC[C@]3(C)[C@H](CC[C@@H]4[C@@]5(C)C/C(=C/c6cccnc6)C(=O)C(C)(C)[C@@H]5CC[C@]43C)[C@@H]12`, the growth is 0.809% [100 µM] (active).

On to `COC(=O)C(=Cc1ccccc1[N+](=O)[O-])C(=O)OC`, for which the growth was 48% (inactive).

`CCOC(CNC(=O)c1cccc([N+](=O)[O-])c1)OCC`: the growth is 92.9% (inactive).

In the case of `Cc1ccc(-c2cc(O)c(-c3ccc(C)cc3C)cc2O)c(C)c1`, the growth is 58.2% (inactive).

In the case of `Fc1cc2[nH]ncc2c2c3c(c(-c4cn[nH]c4)nc12)CCCC3`, the growth was 3.56% (active).

As to `O=C(CCN1CCCCC1)c1ccc(Cl)cc1`, the growth was 104% (inactive).

`CCOC(=O)C1=C(C(=O)c2ccc(Br)cc2)C(c2ccc(Br)cc2)NC(=S)N1` (stereo not drawn): the growth is 109% (inactive).

Consider `Cn1cc(-c2noc(-c3cn(C)c4ncc(F)cc34)n2)c2cc(Cl)ccc21`, for which the growth was 52.7% (inactive).

In the case of `O=[N+]([O-])c1cc([N+](=O)[O-])c(NN=C(c2ccc(O)cc2)c2ccc(O)cc2)cc1Cl`, the growth is -70.4% (active).

As to `NNC(=O)c1ccc(C(=O)NN)cc1`, the growth was 117% (inactive).

As to `CN(C)CCOc1ccc(/C(=C(/CCCl)c2ccccc2)c2ccccc2)cc1`, the growth is -11% (active).

On to `CC(=O)Nc1ccc2nc3ccc(NC(C)=O)cc3[n+](-c3ccccc3)c2c1`, for which the growth is 66.3% (inactive).

As to `COc1ccc(/C=C(/C(=O)c2ccc(Cl)cc2)C(=O)C(F)(F)F)cc1`, the growth is 110% (inactive).

On to `COc1cc2c(c(OC)c1)C1c3cc(OC)ccc3NC(=O)N1CC2` (stereo not drawn), for which the growth was 66.5% (inactive).

For the compound `COc1ccc(C=C2c3ccccc3-c3ccccc32)cc1`, the growth was 59.2% (inactive).

Regarding `O=S(=O)(c1ccc(N/N=C\c2ccccc2Cl)cc1)c1ccc(N/N=C/c2ccccc2Cl)cc1`, the growth was 81.6% (inactive).

For the compound `CSc1nc(N)c(N=Nc2ccc(S(=O)(=O)Nc3nnc(C)s3)cc2)c(=O)[nH]1`, the growth is 103% (inactive).

In the case of `C=C(C)[C@@H]1CC[C@]2(C)[C@H](CC=C3[C@@H]4[C@@H](C)[C@H](C)CC[C@]4(C(N)=O)CC[C@]32C)[C@@]1(C)CCC#N`, the growth was -55.4% [100 µM] (active).

Turning to `CCOC(=O)CC(c1ccccc1)C(C#N)c1ccccc1` (stereo not drawn), the growth was 106% (inactive).

For the compound `CC1(C)CC[C@]2(C(=O)O)CC[C@]3(C)[C@H](CC[C@@H]4[C@@]5(C)CCC(=O)C(C)(C)[C@@H]5CC[C@]43C)[C@H]2[C@H]1OC(=O)C(F)(F)F`, the growth was -62.3% [100 µM] (active).

(Values after PubChem BioAssay (NCI).)
